Reference: the supplement of paper PMC10849652
The full data set covers some 7,900 targets. This sample favours those with a hit. About 0.6% of all pairs of compound and target were hits. A number with no mark means an inactive call.

Key:
Test in all cases: log2 fold change, soluble protein after heating vs DMSO (PISA); higher = thermal stabilisation; K562 cells, 10 uM, 30 min; active = over 0.2 and 3.5 SD of the protein, either way, in both replicates (recomputed)
[1] = compound: C1=CC=C(C=C1)[C@H](COC2=CC3=C(C=C2)NC(=O)N3)NC(=O)C4=CC=CN(C4=O)CC5=CC(=C(C=C5)F)F
Summary of the method: (§1)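 Aliquots of K562 cells (2×10^6 cells/mL) treated with 10 μM compound for 30 min were heated for 3 min over 48°C-58°C. After pooling and extraction in PBS with 0.5% NP-40 at 4°C, soluble protein from a 21,000xg, 90 min spin was quantified by TMTpro 16plex LC-MS/MS with channel sums equalised. Thermal stability is expressed against control samples, from duplicates, as a log2 fold change.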

[2] = compound: CC1=C(SC2=C1C(=N[C@H](C3=NN=C(N32)C)CC(=O)N)C4=CC=C(C=C4)Cl)C
Summary of the method: as §1

[3] = compound: CC1=C2C(=CC=C1)N=C(N(C2=O)C3=CC=CC=C3C)CN4C=NC5=C(N=CN=C54)N
Summary of the method: as §1

[4] = compound: Cc1sc2c(c1C)C(c1ccc(Cl)cc1)=N[C@@H](CC(=O)OC(C)(C)C)c1nnc(C)n1-2
Summary of the method: as §1

[5] = compound: c1ccc([C@@H]2C[C@H]2NC2CCNCC2)cc1
Summary of the method: as §1

Sequence of UniProt P15291 (P15291 whole entry, looked up): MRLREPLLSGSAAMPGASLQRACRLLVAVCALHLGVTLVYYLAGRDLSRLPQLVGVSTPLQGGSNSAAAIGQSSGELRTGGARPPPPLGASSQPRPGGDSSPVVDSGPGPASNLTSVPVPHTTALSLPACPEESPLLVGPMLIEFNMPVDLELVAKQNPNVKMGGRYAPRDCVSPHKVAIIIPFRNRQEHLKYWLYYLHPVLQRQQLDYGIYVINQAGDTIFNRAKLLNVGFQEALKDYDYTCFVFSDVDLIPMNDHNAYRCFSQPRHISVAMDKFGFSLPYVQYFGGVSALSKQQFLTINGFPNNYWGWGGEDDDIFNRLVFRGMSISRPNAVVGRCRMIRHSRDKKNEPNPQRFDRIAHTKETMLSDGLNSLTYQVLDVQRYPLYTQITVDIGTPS
Sequence of UniProt Q8NHH9 (Q8NHH9 whole entry, looked up): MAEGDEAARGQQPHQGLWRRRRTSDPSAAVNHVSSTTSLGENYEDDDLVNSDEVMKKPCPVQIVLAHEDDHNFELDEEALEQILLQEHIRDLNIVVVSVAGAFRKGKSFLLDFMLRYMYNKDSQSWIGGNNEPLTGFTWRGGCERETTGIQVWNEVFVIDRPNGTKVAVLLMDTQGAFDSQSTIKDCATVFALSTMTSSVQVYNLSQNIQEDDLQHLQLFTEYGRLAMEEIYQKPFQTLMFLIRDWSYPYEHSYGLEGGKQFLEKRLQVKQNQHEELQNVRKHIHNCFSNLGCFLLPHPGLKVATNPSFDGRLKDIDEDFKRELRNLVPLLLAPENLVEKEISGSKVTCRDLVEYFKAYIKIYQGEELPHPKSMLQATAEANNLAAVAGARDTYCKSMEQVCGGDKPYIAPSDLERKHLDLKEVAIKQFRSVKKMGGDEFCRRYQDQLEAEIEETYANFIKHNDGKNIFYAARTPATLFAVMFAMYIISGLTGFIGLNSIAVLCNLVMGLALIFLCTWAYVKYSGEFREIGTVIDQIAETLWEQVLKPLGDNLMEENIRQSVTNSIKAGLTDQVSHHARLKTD
Sequence of UniProt P53367 (P53367 whole entry, looked up): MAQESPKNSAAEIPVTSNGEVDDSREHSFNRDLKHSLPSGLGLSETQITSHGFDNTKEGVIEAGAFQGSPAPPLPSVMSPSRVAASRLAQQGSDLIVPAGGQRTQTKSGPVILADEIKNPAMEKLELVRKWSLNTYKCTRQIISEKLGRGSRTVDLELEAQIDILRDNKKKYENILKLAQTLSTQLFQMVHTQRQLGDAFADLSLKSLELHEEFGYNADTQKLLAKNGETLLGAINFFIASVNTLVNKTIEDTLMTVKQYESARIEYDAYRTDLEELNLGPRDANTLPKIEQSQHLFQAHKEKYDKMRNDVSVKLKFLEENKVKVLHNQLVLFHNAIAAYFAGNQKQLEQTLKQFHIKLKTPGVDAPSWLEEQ
Sequence of UniProt Q9UKG1 (Q9UKG1 whole entry, looked up): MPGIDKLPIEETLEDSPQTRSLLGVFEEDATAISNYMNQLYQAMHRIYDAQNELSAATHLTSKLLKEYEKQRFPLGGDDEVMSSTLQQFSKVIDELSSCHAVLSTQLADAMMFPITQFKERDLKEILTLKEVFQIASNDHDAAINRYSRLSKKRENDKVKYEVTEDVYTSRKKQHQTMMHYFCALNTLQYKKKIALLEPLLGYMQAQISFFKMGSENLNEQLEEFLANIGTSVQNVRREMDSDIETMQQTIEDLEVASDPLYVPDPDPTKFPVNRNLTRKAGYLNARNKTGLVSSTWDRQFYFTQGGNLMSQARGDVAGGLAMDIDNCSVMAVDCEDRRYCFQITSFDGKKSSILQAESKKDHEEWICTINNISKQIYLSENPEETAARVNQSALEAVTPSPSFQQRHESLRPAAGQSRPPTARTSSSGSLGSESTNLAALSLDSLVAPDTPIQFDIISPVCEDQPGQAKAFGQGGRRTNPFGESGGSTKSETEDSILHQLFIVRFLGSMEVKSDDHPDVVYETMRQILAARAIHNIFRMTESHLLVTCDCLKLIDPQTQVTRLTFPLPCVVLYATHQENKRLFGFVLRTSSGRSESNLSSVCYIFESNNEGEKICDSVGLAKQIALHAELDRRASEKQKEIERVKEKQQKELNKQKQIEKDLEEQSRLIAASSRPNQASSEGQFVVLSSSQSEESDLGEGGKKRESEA
Sequence of UniProt O00244 (O00244 whole entry, looked up): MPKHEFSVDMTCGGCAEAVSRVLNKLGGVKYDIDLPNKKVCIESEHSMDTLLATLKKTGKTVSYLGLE
Sequence of UniProt Q9NWB6 (Q9NWB6 whole entry, looked up): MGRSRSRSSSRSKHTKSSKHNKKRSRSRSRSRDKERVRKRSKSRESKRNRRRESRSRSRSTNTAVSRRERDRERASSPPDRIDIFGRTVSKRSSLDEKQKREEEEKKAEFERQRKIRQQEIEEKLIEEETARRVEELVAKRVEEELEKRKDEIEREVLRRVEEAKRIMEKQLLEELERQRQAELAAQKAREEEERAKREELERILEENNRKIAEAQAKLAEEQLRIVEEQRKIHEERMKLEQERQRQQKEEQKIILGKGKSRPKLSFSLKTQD
Sequence of UniProt Q8TDN6 (Q8TDN6 whole entry, looked up): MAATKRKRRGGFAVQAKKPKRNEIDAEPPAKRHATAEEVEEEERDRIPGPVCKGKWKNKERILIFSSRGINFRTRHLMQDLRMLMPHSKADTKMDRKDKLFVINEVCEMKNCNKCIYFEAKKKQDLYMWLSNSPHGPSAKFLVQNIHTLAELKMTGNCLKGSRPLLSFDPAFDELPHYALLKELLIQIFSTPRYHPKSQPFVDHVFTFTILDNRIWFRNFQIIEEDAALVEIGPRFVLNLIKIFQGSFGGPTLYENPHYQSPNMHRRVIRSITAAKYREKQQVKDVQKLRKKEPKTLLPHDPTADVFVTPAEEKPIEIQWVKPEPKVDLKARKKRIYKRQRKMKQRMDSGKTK
Sequence of UniProt Q15059 (Q15059 whole entry, looked up): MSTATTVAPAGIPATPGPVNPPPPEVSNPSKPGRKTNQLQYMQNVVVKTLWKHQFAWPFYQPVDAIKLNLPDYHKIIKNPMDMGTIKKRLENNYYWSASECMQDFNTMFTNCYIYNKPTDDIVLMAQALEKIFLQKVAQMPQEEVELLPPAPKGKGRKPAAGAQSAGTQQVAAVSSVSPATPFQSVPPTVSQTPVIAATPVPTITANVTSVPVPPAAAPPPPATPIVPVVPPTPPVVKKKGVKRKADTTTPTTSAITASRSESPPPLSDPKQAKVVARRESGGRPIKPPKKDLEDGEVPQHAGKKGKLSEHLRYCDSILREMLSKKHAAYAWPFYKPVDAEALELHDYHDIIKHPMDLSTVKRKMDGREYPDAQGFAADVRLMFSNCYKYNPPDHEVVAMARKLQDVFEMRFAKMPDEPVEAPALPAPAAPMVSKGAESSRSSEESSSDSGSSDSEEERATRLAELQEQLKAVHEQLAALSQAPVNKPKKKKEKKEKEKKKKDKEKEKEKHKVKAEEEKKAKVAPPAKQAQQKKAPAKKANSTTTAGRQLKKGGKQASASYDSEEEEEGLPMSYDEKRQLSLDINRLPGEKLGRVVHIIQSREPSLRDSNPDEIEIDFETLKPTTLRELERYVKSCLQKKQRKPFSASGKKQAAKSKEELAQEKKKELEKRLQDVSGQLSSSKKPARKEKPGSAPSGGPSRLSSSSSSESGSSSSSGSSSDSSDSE
Sequence of UniProt P63010 (P63010 whole entry, looked up): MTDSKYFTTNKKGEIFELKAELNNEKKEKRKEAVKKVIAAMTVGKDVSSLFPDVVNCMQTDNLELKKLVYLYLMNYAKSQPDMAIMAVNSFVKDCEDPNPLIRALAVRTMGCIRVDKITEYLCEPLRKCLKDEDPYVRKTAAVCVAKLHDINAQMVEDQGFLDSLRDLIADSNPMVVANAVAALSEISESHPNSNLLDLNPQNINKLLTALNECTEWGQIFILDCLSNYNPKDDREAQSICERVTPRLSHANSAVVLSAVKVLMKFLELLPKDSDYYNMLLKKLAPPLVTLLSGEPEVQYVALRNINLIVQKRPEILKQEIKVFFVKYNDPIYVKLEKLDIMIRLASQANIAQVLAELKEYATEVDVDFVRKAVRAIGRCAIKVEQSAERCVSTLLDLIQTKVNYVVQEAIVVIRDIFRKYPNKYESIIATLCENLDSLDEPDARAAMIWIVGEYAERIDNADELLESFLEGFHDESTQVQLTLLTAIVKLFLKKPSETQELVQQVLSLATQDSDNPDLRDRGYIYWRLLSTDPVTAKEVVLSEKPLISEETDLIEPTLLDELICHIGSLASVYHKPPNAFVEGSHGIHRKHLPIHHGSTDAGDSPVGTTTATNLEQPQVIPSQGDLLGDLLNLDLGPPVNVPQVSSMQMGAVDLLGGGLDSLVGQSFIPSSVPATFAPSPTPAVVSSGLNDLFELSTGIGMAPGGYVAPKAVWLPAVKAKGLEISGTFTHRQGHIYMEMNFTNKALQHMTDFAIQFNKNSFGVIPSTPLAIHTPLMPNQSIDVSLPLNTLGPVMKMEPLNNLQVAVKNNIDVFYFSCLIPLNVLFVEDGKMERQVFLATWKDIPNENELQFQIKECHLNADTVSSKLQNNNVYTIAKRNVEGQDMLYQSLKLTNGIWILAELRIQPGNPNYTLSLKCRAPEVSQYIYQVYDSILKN
Sequence of UniProt P56385 (P56385 whole entry, looked up): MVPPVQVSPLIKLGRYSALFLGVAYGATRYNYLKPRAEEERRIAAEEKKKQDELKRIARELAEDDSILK
Sequence of UniProt P08758 (P08758 whole entry, looked up): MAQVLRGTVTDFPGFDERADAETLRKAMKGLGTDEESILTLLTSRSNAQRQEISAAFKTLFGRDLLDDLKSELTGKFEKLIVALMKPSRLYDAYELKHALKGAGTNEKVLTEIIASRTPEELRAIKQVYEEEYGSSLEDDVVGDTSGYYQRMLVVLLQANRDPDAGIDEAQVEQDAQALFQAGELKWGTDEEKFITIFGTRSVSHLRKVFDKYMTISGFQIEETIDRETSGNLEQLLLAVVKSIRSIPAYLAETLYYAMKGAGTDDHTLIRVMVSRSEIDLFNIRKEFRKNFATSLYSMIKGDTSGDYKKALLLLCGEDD

Target	log2 fold change [1]	log2 fold change [2]	log2 fold change [3]	log2 fold change [4]	log2 fold change [5]
ADPRHL2 (UniProt Q9NX46)	-0.09	0.08	0.034	-0.057	-0.087
ATAD3B (UniProt Q5T9A4)	-0.02	-0.023	-0.055	0.123	0.025
BECN1 (UniProt Q14457)	-0.071	0.061	-0.017	0.021	0.05
ATL2 (UniProt Q8NHH9)	-0.019	0.05	0.091	-0.012	-0.077
ACP1 (UniProt P24666)	-0.058	-0.026	0.184	-0.041	-0.416
APPL1 (UniProt Q9UKG1)	-0.027	0.122	0.086	-0.025	-0.049
AP2S1 (UniProt P53680)	-0.013	-0.007	-0.036	0.037	0.043
ATP5ME (UniProt P56385)	0.028	0.117	0.007	-0.072	0.014
ALG3 (UniProt Q92685)	-0.061	0.019	0.072	0.054	-0.026
ACO2 (UniProt Q99798)	0	0.067	0.044	-0.023	-0.046
BUB1B isoform 3 (UniProt O60566)	-0.077	-0.004	0.1	0.01	-0.002
AP2B1 isoform 2 (UniProt P63010)	0.023	-0.017	-0.016	0.03	-0.002
BRD2 isoform 2 (UniProt P25440)	-0.257	2.34 (active)	0.092	2.33 (active)	0.029
AGPAT5 (UniProt Q9NUQ2)	-0.015	0.064	0.007	-0.008	-0.025
ATIC (UniProt P31939)	-0.023	0.039	0.073	-0.041	-0.012
BYSL (UniProt Q13895)	0.001	-0.085	-0.09	0.02	-0.042
ASNS (UniProt P08243)	0.025	0.044	0.027	-0.008	-0.019
BLOC1S3 (UniProt Q6QNY0)	-0.048	0.084	0.088	-0.113	-0.06
BRD3 (UniProt Q15059)	0.002	1.9 (active)	0	1.56 (active)	-0.021
AGPAT3 isoform 3 (UniProt Q9NRZ7)	-0.012	0.064	0.021	-0.048	-0.024
BTAF1 (UniProt O14981)	0.051	-0.003	0.124	0.005	0.055
ATG4B isoform 2 (UniProt Q9Y4P1)	-0.079	0.056	0.166	0.188	0.07
BRIX1 (UniProt Q8TDN6)	0.093	-0.349	-0.242	0.244	-0.007
ALKBH4 (UniProt Q9NXW9)	0.023	-0.063	-0.078	0.079	-0.033
ANAPC2 (UniProt Q9UJX6)	-0.017	0.016	-0.005	0.017	-0.049
BRD8 isoform 2 (UniProt Q9H0E9)	0.035	-0.091	0.167	0.046	0.038
ADD2 (UniProt P35612)	0.005	0.044	0.014	-0.024	0.016

Target	log2 fold change [1]	log2 fold change [2]	log2 fold change [3]	log2 fold change [4]	log2 fold change [5]
ATOX1 (UniProt O00244)	0.033	0.124	0.101	-0.153	0.008
ATP6V1H (UniProt Q9UI12)	-0.003	0.065	0.029	-0.019	-0.116
ARGLU1 (UniProt Q9NWB6)	0.072	-0.117	-0.013	0.01	0.096
ARL1 (UniProt P40616)	-0.084	0.057	0.079	-0.1	-0.048
ACOX3 (UniProt O15254)	0.015	0.238	-0.185	0.131	0.077
ARHGAP1 (UniProt Q07960)	-0.02	0.023	0.047	-0.005	0.002
AKT2 (UniProt P31751)	-0.124	0.055	0.061	0.009	-0.028
ACADM isoform 2 (UniProt P11310)	0.007	0.024	-0.015	-0.016	-0.031
ASH2L (UniProt Q9UBL3)	0.016	-0.013	0.081	-0.031	0.005
ANXA5 (UniProt P08758)	-0.036	0.04	0.024	0.021	-0.022
BSCL2 isoform 4 (UniProt Q96G97)	-0.07	0.106	-0.084	0.027	-0.127
ADRM1 (UniProt Q16186)	0.007	-0.062	-0.001	-0.019	-0.01
ARFIP1 (UniProt P53367)	0.04	0.042	0.051	-0.065	-0.03
BMP2K (UniProt Q9NSY1)	0.015	0	-0.018	0.035	-0.001
APOB (UniProt P04114)	0.041	0.028	0.055	0.034	-0.013
ARL3 (UniProt P36405)	-0.002	0.04	0.038	-0.06	-0.005
BRD8 (UniProt Q9H0E9)	0.027	-0.009	0.023	0.009	0.021
APLP2 (UniProt Q06481)	0.003	-0.003	0	0.036	0.038
B4GALT1 (UniProt P15291)	0.034	0.057	-0.065	-0.022	-0.042
ACP1 isoform 2 (UniProt P24666)	-0.107	-0.028	0.004	0.028	0.022
ATF7 isoform 6 (UniProt P17544)	-0.097	0	-0.187	0.184	-0.034
BZW1 isoform 3 (UniProt Q7L1Q6)	-0.227	0.002	0.044	-0.044	-0.017
BRAP (UniProt Q7Z569)	-0.058	0.025	0.05	0.081	0
ACSL4 (UniProt O60488)	-0.08	0.1	0.132	0.025	-0.031
ABITRAM (UniProt Q9NX38)	-0.037	0.145	0.032	-0.044	-0.016
ATP12A isoform 2 (UniProt P54707)	-0.027	0.062	0.052	-0.044	-0.043
